Of roughly 8,800 targets only a part is listed; those with a hit were picked by preference. About 0.5% of all pairs of compound and target were hits. Unmarked numbers belong to inactive results.
How the values were obtained:
Assay in all cases: log2 fold change, soluble protein after heating vs DMSO (PISA); higher = thermal stabilisation; K562 lysate, 10 uM; active = over 0.2 and 3.5 SD of the protein, either way, in both replicates (recomputed)
[1] = compound: C1=CC=C(C=C1)[C@H](COC2=CC3=C(C=C2)NC(=O)N3)NC(=O)C4=CC=CN(C4=O)CC5=CC(=C(C=C5)F)F
Procedure, shortened: (§1)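 Values give the log-two fold change in thermal stability against solvent controls, from duplicates. Crude K562 extract at 1 mg/mL protein, made by dounce homogenisation in PBS pH 7.4 with 1 mM MgCl2, was treated with 10 μM compound for 30 min. After 3 min heating across 48°C-58°C, aliquots were pooled, adjusted to 0.5% NP-40 at 4°C and centrifuged at 21,000xg for 90 min. The supernatant was measured by TMTpro 16plex LC-MS/MS with channel sums equalised.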

[2] = compound: CC1=C(SC2=C1C(=N[C@H](C3=NN=C(N32)C)CC(=O)N)C4=CC=C(C=C4)Cl)C
Procedure, shortened: as §1

[3] = compound: CC1=C2C(=CC=C1)N=C(N(C2=O)C3=CC=CC=C3C)CN4C=NC5=C(N=CN=C54)N
Procedure, shortened: as §1

[4] = compound: Cc1sc2c(c1C)C(c1ccc(Cl)cc1)=N[C@@H](CC(=O)OC(C)(C)C)c1nnc(C)n1-2
Procedure, shortened: as §1

[5] = compound: c1ccc([C@@H]2C[C@H]2NC2CCNCC2)cc1
Procedure, shortened: as §1

IRAK-1-4 Inhibitor I = compound: C1COCCN1CCN2C3=CC=CC=C3N=C2NC(=O)C4=CC(=CC=C4)[N+](=O)[O-] [IRAK-1-4 Inhibitor I]
Procedure, shortened: as §1

Sequence of UniProt Q5H9F3 (Q5H9F3 whole entry, looked up): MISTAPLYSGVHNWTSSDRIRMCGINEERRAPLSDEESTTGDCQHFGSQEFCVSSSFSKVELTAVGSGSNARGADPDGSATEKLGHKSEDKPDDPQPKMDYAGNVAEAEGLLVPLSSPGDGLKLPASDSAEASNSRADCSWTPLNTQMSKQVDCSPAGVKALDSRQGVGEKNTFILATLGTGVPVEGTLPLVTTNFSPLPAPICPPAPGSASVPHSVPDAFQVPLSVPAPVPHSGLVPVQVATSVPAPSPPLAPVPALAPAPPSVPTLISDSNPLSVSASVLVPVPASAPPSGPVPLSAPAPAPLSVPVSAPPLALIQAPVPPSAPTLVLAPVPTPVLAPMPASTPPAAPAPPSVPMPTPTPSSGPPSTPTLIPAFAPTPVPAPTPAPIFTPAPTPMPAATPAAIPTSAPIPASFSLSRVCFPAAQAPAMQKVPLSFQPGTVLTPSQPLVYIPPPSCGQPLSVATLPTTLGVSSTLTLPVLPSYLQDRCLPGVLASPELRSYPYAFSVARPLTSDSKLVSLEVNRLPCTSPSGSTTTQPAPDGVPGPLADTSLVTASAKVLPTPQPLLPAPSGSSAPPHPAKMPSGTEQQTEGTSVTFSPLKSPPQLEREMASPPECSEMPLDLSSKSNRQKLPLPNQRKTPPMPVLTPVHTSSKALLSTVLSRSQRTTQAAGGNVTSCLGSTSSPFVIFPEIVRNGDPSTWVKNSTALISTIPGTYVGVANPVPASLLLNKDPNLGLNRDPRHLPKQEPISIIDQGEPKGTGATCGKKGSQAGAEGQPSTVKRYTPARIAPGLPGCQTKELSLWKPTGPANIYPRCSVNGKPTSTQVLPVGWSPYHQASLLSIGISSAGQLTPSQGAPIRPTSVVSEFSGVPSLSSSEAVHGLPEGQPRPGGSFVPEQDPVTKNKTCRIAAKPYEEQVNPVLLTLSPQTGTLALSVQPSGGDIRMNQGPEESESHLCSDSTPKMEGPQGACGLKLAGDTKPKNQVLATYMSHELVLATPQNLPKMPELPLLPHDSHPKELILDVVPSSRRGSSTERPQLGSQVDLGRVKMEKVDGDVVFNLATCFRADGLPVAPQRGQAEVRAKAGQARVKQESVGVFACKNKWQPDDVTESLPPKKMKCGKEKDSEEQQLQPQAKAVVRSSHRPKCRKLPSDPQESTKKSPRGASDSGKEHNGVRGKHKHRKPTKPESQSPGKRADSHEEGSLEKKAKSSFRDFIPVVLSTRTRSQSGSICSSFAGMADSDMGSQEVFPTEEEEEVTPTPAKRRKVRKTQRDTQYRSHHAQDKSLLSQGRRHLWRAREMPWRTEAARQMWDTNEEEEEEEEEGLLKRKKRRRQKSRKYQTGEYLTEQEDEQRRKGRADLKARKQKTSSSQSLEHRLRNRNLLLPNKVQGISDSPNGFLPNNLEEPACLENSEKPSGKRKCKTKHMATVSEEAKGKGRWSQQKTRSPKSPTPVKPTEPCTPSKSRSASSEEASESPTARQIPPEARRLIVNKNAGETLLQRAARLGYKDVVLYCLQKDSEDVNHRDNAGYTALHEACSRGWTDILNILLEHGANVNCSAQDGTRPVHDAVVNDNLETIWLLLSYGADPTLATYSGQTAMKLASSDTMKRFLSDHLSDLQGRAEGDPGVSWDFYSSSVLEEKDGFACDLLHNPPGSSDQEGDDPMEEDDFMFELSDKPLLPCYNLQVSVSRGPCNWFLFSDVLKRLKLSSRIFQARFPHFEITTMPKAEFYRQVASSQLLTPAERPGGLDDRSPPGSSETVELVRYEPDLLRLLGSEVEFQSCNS
Sequence of UniProt P23634 (P23634 whole entry, looked up): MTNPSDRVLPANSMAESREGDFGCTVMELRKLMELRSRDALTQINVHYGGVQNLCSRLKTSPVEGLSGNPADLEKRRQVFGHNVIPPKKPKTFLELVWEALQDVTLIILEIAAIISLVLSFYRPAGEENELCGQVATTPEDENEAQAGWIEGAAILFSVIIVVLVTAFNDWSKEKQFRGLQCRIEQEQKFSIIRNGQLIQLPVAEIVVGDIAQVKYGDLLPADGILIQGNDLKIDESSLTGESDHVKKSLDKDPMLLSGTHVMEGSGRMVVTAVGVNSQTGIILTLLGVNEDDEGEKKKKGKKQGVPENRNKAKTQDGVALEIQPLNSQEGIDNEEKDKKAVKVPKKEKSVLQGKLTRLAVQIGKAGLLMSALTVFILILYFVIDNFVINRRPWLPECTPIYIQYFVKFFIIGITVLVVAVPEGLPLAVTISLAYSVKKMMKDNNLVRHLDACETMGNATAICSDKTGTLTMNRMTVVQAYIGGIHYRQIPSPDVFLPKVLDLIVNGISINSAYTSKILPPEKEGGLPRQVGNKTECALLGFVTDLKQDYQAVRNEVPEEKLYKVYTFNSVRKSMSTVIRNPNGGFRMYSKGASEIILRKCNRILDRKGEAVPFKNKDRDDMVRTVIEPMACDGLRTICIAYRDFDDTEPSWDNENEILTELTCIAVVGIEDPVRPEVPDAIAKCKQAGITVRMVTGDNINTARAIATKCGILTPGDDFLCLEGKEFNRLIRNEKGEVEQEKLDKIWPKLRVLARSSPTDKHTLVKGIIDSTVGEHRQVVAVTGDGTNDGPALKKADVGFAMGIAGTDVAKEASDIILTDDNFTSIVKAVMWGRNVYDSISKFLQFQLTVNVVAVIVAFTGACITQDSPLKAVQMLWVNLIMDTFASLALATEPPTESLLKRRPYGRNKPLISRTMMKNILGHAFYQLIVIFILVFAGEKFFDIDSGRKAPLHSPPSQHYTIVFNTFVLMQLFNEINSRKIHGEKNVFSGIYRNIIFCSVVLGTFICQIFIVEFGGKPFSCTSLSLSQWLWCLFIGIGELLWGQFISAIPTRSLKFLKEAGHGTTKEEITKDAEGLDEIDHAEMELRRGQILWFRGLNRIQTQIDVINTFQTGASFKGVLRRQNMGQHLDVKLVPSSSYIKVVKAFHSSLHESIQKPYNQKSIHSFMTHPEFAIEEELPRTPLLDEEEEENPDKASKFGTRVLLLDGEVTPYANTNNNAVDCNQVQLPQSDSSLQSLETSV
Sequence of UniProt Q8IYX8 (Q8IYX8 whole entry, looked up): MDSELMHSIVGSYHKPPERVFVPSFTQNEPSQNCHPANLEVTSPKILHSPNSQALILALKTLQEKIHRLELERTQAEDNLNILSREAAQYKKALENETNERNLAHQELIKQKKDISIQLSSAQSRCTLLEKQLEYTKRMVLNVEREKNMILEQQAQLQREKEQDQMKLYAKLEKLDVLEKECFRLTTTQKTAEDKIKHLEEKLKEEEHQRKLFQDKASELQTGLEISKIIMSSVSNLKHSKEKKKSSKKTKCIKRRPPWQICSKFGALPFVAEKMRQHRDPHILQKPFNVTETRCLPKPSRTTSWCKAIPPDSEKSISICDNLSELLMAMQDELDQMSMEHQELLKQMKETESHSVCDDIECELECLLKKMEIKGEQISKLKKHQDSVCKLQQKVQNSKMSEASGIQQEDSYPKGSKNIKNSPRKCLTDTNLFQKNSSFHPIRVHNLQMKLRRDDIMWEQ
Sequence of UniProt Q6ZRI6 (Q6ZRI6 whole entry, looked up): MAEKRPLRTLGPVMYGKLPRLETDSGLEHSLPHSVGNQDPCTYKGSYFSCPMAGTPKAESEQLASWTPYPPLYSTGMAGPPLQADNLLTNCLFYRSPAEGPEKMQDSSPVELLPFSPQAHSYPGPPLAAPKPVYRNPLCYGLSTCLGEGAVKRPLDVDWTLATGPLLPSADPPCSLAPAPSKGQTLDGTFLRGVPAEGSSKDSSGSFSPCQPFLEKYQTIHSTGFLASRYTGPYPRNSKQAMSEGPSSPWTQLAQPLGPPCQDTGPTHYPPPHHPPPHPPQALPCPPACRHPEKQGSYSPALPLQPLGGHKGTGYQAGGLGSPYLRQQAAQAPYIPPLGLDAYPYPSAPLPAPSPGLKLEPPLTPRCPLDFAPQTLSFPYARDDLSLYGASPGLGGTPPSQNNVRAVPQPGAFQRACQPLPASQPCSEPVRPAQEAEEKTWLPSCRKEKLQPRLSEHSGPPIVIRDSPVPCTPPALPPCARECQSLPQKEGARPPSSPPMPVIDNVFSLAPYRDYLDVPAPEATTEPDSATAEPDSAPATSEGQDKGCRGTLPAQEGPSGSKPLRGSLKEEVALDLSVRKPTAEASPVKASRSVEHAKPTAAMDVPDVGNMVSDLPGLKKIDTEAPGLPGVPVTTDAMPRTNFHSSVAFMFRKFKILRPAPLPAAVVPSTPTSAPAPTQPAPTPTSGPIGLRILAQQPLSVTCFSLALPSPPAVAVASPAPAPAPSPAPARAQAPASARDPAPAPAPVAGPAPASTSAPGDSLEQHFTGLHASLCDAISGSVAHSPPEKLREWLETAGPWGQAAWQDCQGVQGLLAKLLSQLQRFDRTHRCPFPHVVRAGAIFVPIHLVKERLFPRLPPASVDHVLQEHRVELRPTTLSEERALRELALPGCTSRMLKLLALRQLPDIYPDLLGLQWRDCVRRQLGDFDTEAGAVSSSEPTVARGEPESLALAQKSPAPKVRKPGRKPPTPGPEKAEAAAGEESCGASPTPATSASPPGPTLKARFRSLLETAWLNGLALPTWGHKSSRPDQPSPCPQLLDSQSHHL
Sequence of UniProt O00311 (O00311 whole entry, looked up): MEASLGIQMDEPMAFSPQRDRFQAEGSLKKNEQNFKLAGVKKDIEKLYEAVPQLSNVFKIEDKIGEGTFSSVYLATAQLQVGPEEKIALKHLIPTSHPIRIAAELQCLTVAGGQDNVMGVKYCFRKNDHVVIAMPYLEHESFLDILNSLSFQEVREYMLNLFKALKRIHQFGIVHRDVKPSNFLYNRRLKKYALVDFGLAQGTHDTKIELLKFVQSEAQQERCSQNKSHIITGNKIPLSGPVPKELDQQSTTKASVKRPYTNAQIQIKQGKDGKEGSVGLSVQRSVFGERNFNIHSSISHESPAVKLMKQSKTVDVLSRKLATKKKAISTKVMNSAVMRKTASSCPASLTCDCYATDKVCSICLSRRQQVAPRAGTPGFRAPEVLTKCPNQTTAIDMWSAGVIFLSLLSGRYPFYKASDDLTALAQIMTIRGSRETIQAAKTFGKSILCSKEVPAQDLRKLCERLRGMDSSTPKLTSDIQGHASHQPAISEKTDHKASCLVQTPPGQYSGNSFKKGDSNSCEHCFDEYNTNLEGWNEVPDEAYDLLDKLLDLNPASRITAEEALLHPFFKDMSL

| Target | log2 fold change [1] | log2 fold change [2] | log2 fold change [3] | log2 fold change [4] | log2 fold change [5] | log2 fold change (IRAK-1-4 Inhibitor I) |
| --- | --- | --- | --- | --- | --- | --- |
| CDKN1B (UniProt P46527) | 0.059 | -0.038 | 0.146 | 0.101 | 0.02 | – |
| BRAF (UniProt P15056) | -0.024 | -0.051 | 0.012 | -0.017 | -0.06 | – |
| CDC7 (UniProt O00311) | -0.063 | 0.084 | 0.019 | 0.003 | 0.008 | – |
| CDC42BPA isoform 6 (UniProt Q5VT25) | 0.008 | -0.003 | -0.008 | 0.026 | 0.052 | – |
| CCNC (UniProt P24863) | 0.045 | -0.09 | -0.035 | -0.036 | -0.129 | – |
| CCPG1 isoform 5 (UniProt Q9ULG6) | -0.069 | -0.118 | 0.046 | -0.082 | -0.026 | – |
| ATP2B4 (UniProt P23634) | -0.021 | 0.036 | 0.059 | 0.029 | -0.081 | – |
| C12orf45 (UniProt Q8N5I9) | 0.074 | 0 | -0.007 | -0.008 | -0.122 | – |
| CASP3 (UniProt P42574) | 0.051 | -0.011 | 0.039 | 0.051 | 0.103 | – |
| CDC16 (UniProt Q13042) | -0.038 | 0.027 | 0.025 | 0.03 | 0.021 | – |
| CACUL1 (UniProt Q86Y37) | – | – | -0.046 | 0.088 | 0.111 | – |
| CD80 (UniProt P33681) | – | – | 0.032 | 0.018 | 0.048 | – |
| BUD13 (UniProt Q9BRD0) | -0.037 | 0.068 | – | -0.162 | 0.029 | – |
| CASC1 (UniProt Q6TDU7) | -0.256 | 0.037 | – | – | 0.046 | – |
| ATF7IP2 (UniProt Q5U623) | 0.162 | 0.01 | 0.101 | – | 0.017 | – |
| CDC25A (UniProt P30304) | – | – | – | -0.064 | – | – |
| B3GALT6 (UniProt Q96L58) | 0.055 | 0.041 | – | 0.269 | – | – |
| CHD9 (UniProt Q3L8U1) | – | – | -0.074 | 0.236 | 0.232 | – |

| Target | log2 fold change [1] | log2 fold change [2] | log2 fold change [3] | log2 fold change [4] | log2 fold change [5] | log2 fold change (IRAK-1-4 Inhibitor I) |
| --- | --- | --- | --- | --- | --- | --- |
| C6orf120 (UniProt Q7Z4R8) | -0.101 | -0.015 | – | -0.131 | 0.137 | – |
| ATG4D (UniProt Q86TL0) | -0.011 | 0.057 | – | 0.041 | – | – |
| ATPSCKMT (UniProt Q6P4H8) | 0.111 | -0.006 | – | 0.023 | – | – |
| BAHCC1 (UniProt Q9P281) | – | – | 0.011 | -0.187 | -0.696 (active) | – |
| C3AR1 (UniProt Q16581) | 0.121 | 0.024 | – | – | -0.083 | – |
| CAD (UniProt H7BZB3) | – | – | -0.011 | – | -0.003 | – |
| BTRC (UniProt Q9Y297) | 0.024 | -0.042 | -0.003 | – | -0.048 | – |
| C1orf131 isoform 5 (UniProt Q8NDD1) | – | – | 0.096 | -0.009 | -0.108 | – |
| ATXN2 (UniProt F8WB06) | – | – | – | -0.014 | – | – |
| CANX (UniProt D6RHJ3) | – | – | 0.072 | – | – | – |
| CEP57L1 (UniProt Q8IYX8) | -0.078 | 0.115 | – | 0.143 | 0.099 | – |
| C15orf39 (UniProt Q6ZRI6) | -0.095 | 0.049 | – | 0.032 | 0.161 | – |
| BCORL1 isoform 3 (UniProt Q5H9F3) | – | – | 0.029 | 0 | -0.382 | -0.141 |
| CENPV (UniProt Q7Z7K6) | 0.059 | -0.217 | -0.201 | – | 0.166 | – |
| BRAF, A0A2R8Y8E0 | – | – | -0.13 | – | – | – |
| ATE1 (UniProt O95260) | 0 | 0.07 | – | – | -0.125 | – |
| CCND3 (UniProt P30281) | 0.043 | 0.051 | – | 0.036 | -0.023 | – |

From the supplement of paper PMC10849652
